From PubChem BioAssay AID1159580 (chemical genetic matrix, 2015)
The campaign covered roughly 5,500 compounds. About 2,000 (36%) were called active. Roughly 18% stayed inconclusive and do not appear here. Rule as the data show it: active = normalized growth mostly below about 0.91 (no sharp cut-off); inconclusive = no clear call, values can overlap the other calls; inactive = mostly above about 0.92. Some of the results follow.

Test: chemical genetic growth profiling, strain panel (AID 1159580);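 also: tested at 20 µM; growth read once vehicle control cultures reached saturation at 30 °C; 1 = growth at the plate median or of vehicle wells; lower values mean less growth of the strain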
Conditions: S. cerevisiae deletion strains, growth OD

Measured: normalized growth

CCOC(=O)c1oc2c(OC)c(O)cc(O)c2c(=O)c1-c1cc(OC)c(OC)c(OC)c1
active: locus YDR137W, strain rgp1, active compounds read low 0.799 | locus YLR262C, strain YPT6 (second series), active compounds read low 0.82
inactive: locus YAL021C, strain ccr4, active compounds read low 0.985 | locus YAL026C, strain drs2, active compounds read low 0.974 | locus YAL030W, strain snc1, active compounds read low 0.968 | locus YBL061C, strain skt5, active compounds read low 0.976 | locus YBR009C, strain hhf1, active compounds read low 0.972 | locus YBR023C, strain chs3, active compounds read low 0.972 | locus YBR171W, strain sec66, active compounds read low 0.956 | locus YBR231C, strain swc5, active compounds read low 0.974 | locus YBR279W, strain paf1, active compounds read low 0.987 | locus YCL011C, strain gbp2, active compounds read low 0.976 | locus YCL016C, strain dcc1, active compounds read low 0.977 | locus YCL061C, strain MRC1, active compounds read low 0.966 | locus YCL069W, strain vba3, active compounds read low 0.989 | locus YCR088W, strain abp1, active compounds read low 0.972 | locus YDL005C, strain med2, active compounds read low 0.993 | locus YDL040C, strain nat1, active compounds read low 0.983 | locus YDR001C, strain nth1, active compounds read low 0.982 | locus YDR069C, strain doa4, active compounds read low 0.991 | locus YDR159W, strain sac3, active compounds read low 0.973 | locus YDR195W, strain ref2 1.05 | locus YDR297W, strain sur2, active compounds read low 0.979 | locus YDR334W, strain swr1, active compounds read low 0.98 | locus YDR335W, strain msn5, active compounds read low 0.971 | locus YDR392W, strain spt3, active compounds read low 0.878 | locus YEL003W, strain gim4, active compounds read low 0.978 | locus YEL037C, strain rad23, active compounds read low 0.98 | locus YEL061C, strain CIN8 (second series), active compounds read low 0.978 | locus YER015W, strain faa2, active compounds read low 0.986 | locus YER016W, strain bim1, active compounds read low 0.969 | locus YER111C, strain swi4, active compounds read low 0.989 | locus YER155C, strain BEM2 (second series), active compounds read low 0.947 | locus YFR010W, strain ubp6, active compounds read low 0.986 | locus YGL167C, strain pmr1, active compounds read low 0.957 | locus YGL173C, strain kem1, active compounds read low 0.965 | locus YGL227W, strain vid30, active compounds read low 0.959 | locus YGL240W, strain doc1, active compounds read low 0.948 | locus YGL253W, strain hxk2, active compounds read low 0.974 | locus YHR013C, strain ard1, active compounds read low 1.01 | locus YHR027C, strain rpn1, active compounds read low 0.985 | locus YHR142W, strain chs7, active compounds read low 0.955 | locus YJL092W, strain hpr5, active compounds read low 0.973 | locus YJL095W, strain BCK1 (second series), active compounds read low 0.975 | locus YJL115W, strain asf1, active compounds read low 0.986 | locus YJL129C, strain trk1, active compounds read low 0.977 | locus YJL154C, strain vps35, active compounds read low 0.984 | locus YJL164C, strain tpk1, active compounds read low 0.964 | locus YJL166W, strain qcr8, active compounds read low 0.975 | locus YJL187C, strain SWE1, active compounds read low 0.985 | locus YKL160W, strain elf1, active compounds read low 0.966 | locus YKR026C, strain gcn3, active compounds read low 0.97 | locus YKR091W, strain srl3, active compounds read low 0.973 | locus YLL001W, strain dnm1, active compounds read low 0.98 | locus YLL026W, active compounds read low 0.968 | locus YLL041C, strain sdh2, active compounds read low 0.974 | locus YLR027C, strain aat2, active compounds read low 0.972 | locus YLR221C, strain rsa3, active compounds read low 0.972 | locus YLR258W, strain gsy2, active compounds read low 0.969 | locus YLR320W, strain mms22, active compounds read low 0.901 | locus YLR342W, strain FKS1, active compounds read low 0.971 | locus YLR357W, strain rsc2, active compounds read low 1 | locus YLR370C, strain arc18, active compounds read low 0.972 | locus YLR384C, strain iki3, active compounds read low 0.982 | locus YML120C, strain ndi1, active compounds read low 0.973 | locus YMR058W, strain fet3, active compounds read low 0.976 | locus YMR125W, strain sto1, active compounds read low 0.985 | locus YMR129W, active compounds read low 0.978 | locus YMR205C, strain PFK2, active compounds read low 0.933 | locus YMR231W, strain pep5, active compounds read low 0.997 | locus YNL071W, strain lat1, active compounds read low 0.959 | locus YNL209W, strain ssb2, active compounds read low 0.98 | locus YNL248C, strain rpa49, active compounds read low 0.958 | locus YNL322C, strain KRE1 (second series), active compounds read low 0.971 | locus YNR049C, strain mso1, active compounds read low 0.974 | locus YOR001W, strain rrp6, active compounds read low 0.969 | locus YOR070C, strain gyp1, active compounds read low 0.973 | locus YOR080W, strain dia2, active compounds read low 0.985 | locus YOR083W, strain WHI5, active compounds read low 0.965 | locus YOR106W, strain vam3, active compounds read low 0.975 | locus YOR265W, strain rbl2, active compounds read low 0.974 | locus YOR270C, strain vph1, active compounds read low 0.915 | locus YOR290C, strain snf2, active compounds read low 0.959 | locus YPL051W, strain arl3, active compounds read low 0.963 | locus YPL078C, strain atp4, active compounds read low 0.973 | locus YPL106C, strain sse1, active compounds read low 0.997 | locus YPL240C, strain hsp82, active compounds read low 0.964
